The text below walks through data of PubChem BioAssay AID1053197 (The Scripps Research Institute Molecular Screening Center, 2014).

Hit rate of the full screen: of about 370,000 compounds, about 2,600 (0.7%) were called active. Shown is part of a subset that was picked to be rich in actives. Values without a mark were called inactive.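 Rule for the calls: active = inhibition above a cutoff: mean of compounds within the control limits plus 3 SD of those (cut at about 17% in these data); inactive = the rest.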

Sequence of Sialate O-acetylesterase (Homo sapiens) (Q9HAT2 whole entry, looked up): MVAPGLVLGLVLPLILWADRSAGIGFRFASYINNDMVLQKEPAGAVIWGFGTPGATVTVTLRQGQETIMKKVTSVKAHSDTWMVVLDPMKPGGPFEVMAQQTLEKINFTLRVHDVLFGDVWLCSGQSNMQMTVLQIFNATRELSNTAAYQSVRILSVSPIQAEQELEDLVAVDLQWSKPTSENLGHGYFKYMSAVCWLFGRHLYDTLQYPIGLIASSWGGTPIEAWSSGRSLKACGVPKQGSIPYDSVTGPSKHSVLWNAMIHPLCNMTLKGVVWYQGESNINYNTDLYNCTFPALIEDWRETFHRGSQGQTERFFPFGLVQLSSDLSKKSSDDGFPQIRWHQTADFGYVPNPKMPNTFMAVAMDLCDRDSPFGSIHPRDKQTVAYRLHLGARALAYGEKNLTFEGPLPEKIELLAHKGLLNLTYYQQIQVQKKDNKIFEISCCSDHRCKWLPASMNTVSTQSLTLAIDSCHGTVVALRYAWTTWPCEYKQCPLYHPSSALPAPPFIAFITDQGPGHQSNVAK

This test concerns the target Sialate O-acetylesterase (Homo sapiens) (UniProt Q9HAT2). The experiment in a line: human SIAE inhibitors, primary screen, biochemical, fluorescence polarization, FP-Rh probe, 1536-well HTS (AID 1053197).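 Note: 0% = plate median of compound wells and 100% = probe without SIAE protein.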 The conditions noted are these: SIAE FP-Rh probe binding, at 9.66 µM, active compounds read high.
On to `COC(=O)[C@]12C[C@H](CC(=O)NCCCN3CCCC3=O)C(=O)N(CCc3ccc(OC)c(OC)c3)C1=C[C@H](COCc1ccccc1)O[C@@H]2C`, for which the inhibition (in general, the relative decrease from the control value, in per cent) is -1.06%.

Consider `C[C@H]1CCC/C=C/C(=O)c2c(O)cc(O)cc2CC(=O)O1`, for which the inhibition is 5.43%. On to `CC(=O)O[C@@]1(C(C)=O)CCC2[C@H]3C=C(C)C4=CC(=O)CC[C@@]4(C)C3CC[C@]21C` (stereo partly specified), for which the inhibition is 4.07%. As to `C/C(=N\NC(N)=S)c1cccnc1`, the inhibition is 1.42%. As to `COC(=O)[C@H](C(C)C)N(CCc1cn(Cc2ccccc2)nn1)S(=O)(=O)c1ccc(F)cc1Br`, the inhibition is 0.91%. Turning to `CNCC(O)c1ccc(O)c(O)c1` (stereo unspecified), the inhibition is 4.81%. `CC(=O)Nc1ccc(NC(=O)C(NS(=O)(=O)c2ccc3c(c2)OCCO3)C(C)C)cc1` (stereo unspecified): the inhibition was -4.61%. Then `CCOC(=O)[C@]12CCCCC/C=C\1N(Cc1ccc(OC)cc1)C(=O)[C@H]2CC(=O)NCc1ccc(C)o1`, with 4.67%; and `COCC1CCN(C(=O)c2ccc3oc(Cc4ccccc4)nc3c2)C1` (stereo unspecified), with -5.51%; and `CCn1c(=O)n(CC)c2cc(N3CCCC3)c(NC(=O)c3ccccc3Br)cc21`, with 17.9% (active). Regarding `CC1CCCCC1NC(=O)/C(C#N)=C/C=C/c1ccccc1[N+](=O)[O-]` (stereo unspecified), the inhibition is 17.2% (active). For the compound `O=C(NC(=S)Nc1ccc(NC(=O)c2cccs2)cc1)c1ccc([N+](=O)[O-])cc1`, the inhibition is 26.9% (active).

For `O=C(NCc1ccco1)/C(=C/c1cccc([N+](=O)[O-])c1)NC(=O)c1ccco1`, the inhibition was -7.3%. In the case of `Cc1ccc(NC(=O)Cc2cccc(F)c2)c(S(=O)(=O)N2CCOCC2)c1`, the inhibition is -2.62%. In the case of `c1csc(-c2nnc(SCc3nc4ccccc4[nH]3)o2)c1` it was -0.76%. On to `C/C=C/c1ccc(OCC(=O)OCC(=O)Nc2c(C)nn(-c3ccccc3)c2C)c(OC)c1`, for which the inhibition is 18.3% (active).

Consider `Oc1cc2c(cc1O)CN(C(=S)NCCc1ccc(Cl)cc1)CCC2`, for which the inhibition was 2.67%. Take `O=S1(=O)c2c(cccc2N2CC[C@H](O)C2)O[C@@H]2CCN1C2`: the inhibition was 6.21%. As to `O=C(OC12CCCN(C1)/C(=C/c1ccccc1)C2)c1ccco1` (stereo unspecified), the inhibition was 0.28%. Take `COc1ccc2c(c1)CN1CN(CCc3ccccc3)S(=O)(=O)CC21` (stereo unspecified): the inhibition was -7.42%. For `O=C(CC[C@H]1O[C@@H](n2ccc(=O)[nH]c2=O)[C@H](O)[C@@H]1O)N[C@H](Cc1ccccc1)C(=O)NCCCN1CCCC1=O`, the inhibition was 47.1% (active). As for `C=CCN(C)CC#Cc1ccccc1`, the inhibition was 1.7%. In the case of `O=C(CCCCCN1C(=O)C2C3C=CC(C3)C2C1=O)Nc1ccccc1` (stereo unspecified) it was 0.48%. In the case of `COc1ccc(/C=C2\CC3(OC(C)=O)CCCN2C3)cc1` (stereo unspecified), the inhibition is 5.11%.

For the compound `Cc1cc(C(=O)NN=C/C=C/c2ccco2)n[nH]1`, the inhibition is 3.3%. As for `COc1ccc(-n2c(SCC(=O)Nc3ccccc3-c3ccccc3)nnc2-c2cccnc2)cc1`, the inhibition is 4.69%. Turning to `CC(C)c1cc(C(=O)N/N=C/c2ccoc2)c(O)c(C(C)C)c1`, the inhibition is -13.5%. In the case of `Cc1cccc(Cn2c(N3CCN(c4ccccc4)CC3)nc3c2c(=O)n(C)c(=O)n3C)c1` it was -1.65%; in that of `CCOC(=O)CC1=CC(=O)Nc2ccccc2N1`, 2.76%; in that of `COc1ccc(Cc2nc3ccc(C(=O)N4CCC(N(C)C)C4)cc3o2)cc1` (stereo unspecified), 18.5% (active). Take `COc1ccc(CCNc2nc3ccc(C)cc3n3cnnc23)cc1OC`: the inhibition was -5.53%. As for `COc1ccc(C(=O)OCCN(C)C2CN(Cc3cn(Cc4cccc(C)c4)nn3)S(=O)(=O)C2)cc1OC` (stereo unspecified), the inhibition was -4.69%.

Take `c1coc(CCNc2ncnc3ccc(-c4ccc5c(c4)OCO5)cc23)c1`: the inhibition was -15.4%.

As for `O=C(Nc1cc(F)cc(F)c1)OC1CCC12CCC(c1ccccc1)CC2` (stereo unspecified), the inhibition is -17%. As for `CCOC(=O)C(=O)C1C(=O)Nc2ccccc21` (stereo unspecified), the inhibition is 20.6% (active). With `CN(Cc1ccc(C(F)(F)F)cc1)C(=O)[C@H]1O[C@@H](n2cnc3c(N)ncnc32)[C@H](O)[C@@H]1O`, the inhibition was 81.3% (active). In the case of `O=C(NC1CCC1)c1ccc(C#Cc2cccc(F)c2)c[n+]1[O-]` it was -0.65%; in that of `CCCCCCN1CCS(=O)(=O)N(Cc2ccc(C(F)(F)F)cc2)C(C(=O)OC)C1` (stereo unspecified), -2.85%.

Turning to `NC(=O)Cn1cc(/C=N\NS(=O)(=O)c2ccccc2)c2ccccc21`, the inhibition is 10.5%.

Take `CC(C)(C)OC(=O)NCc1cc(F)ccc1/C=C/S(=O)(=O)NCCc1ccccc1`: the inhibition is -1.86%.

Consider `CCOC(=O)/C(N=Nc1cc(C(=O)O)cc(C(=O)O)c1)=C(\O)CCl`, for which the inhibition is 21.9% (active). On to `O=C(NCc1ccc(Cl)cc1)C1CCCN(c2nc3ccccc3o2)C1` (stereo unspecified), for which the inhibition is 1.99%. Turning to `CC(C)C(C#CC1CC1)N(Cc1ccc2c(c1)OCO2)C(N)=NC(=O)/C=C/c1cccc(C(F)(F)F)c1` (stereo unspecified), the inhibition was -3.05%. Take `Cc1ccc(/C=N/NC(=O)Cn2ccc(C(F)(F)F)n2)o1`: the inhibition is 2.98%. Consider `CCN(CC)S(=O)(=O)c1cc(C(=O)Nc2cc(S(=O)(=O)N3CCOCC3)ccc2N2CCCC2)ccc1F`, for which the inhibition is 1.03%. In the case of `CCCCn1c(N)c(N(CC(C)C)C(=O)CSc2ccc([N+](=O)[O-])cc2)c(=O)[nH]c1=O` it was 17.8% (active). As to `O=C(CCl)NC1CCCCN(Cc2cccc(C(F)(F)F)c2)C1=O` (stereo unspecified), the inhibition was 1.33%. In the case of `CC(=O)Nc1ccc(S(=O)(=O)Nc2ccc(N3CCCCC3)cc2)cc1`, the inhibition was 22.2% (active).

For `O=C(CN1CCCc2ccccc21)NCc1ccc(F)cc1`, the inhibition was 7.37%. On to `CCn1c(SCC(C)=O)nc2sc3c(c2c1=O)CCCC3`, for which the inhibition is 0.4%. As for `COc1ccc(-n2c(SCC(=O)Nc3ccc(C)c(Cl)c3)nc3ccccc3c2=O)cc1`, the inhibition was -5.2%. In the case of `COc1ccc(C2C3=C(OC(C)=O)c4ccccc4C3=Nc3c2c(=O)n(C)c(=O)n3C)cc1` (stereo unspecified), the inhibition is 1.68%.

In the case of `CCOC(=O)C1=C(O)/C(=C/c2ccc(OCC(=O)Nc3ccc(C)cc3)cc2)N=C1C`, the inhibition was -21.7%. As for `O=C(c1ccccc1)c1ccc(-c2ccccc2C(=O)NC2CCCCN(Cc3ccc(Cl)cc3)C2=O)cc1` (stereo unspecified), the inhibition was 1.39%. `CC(=O)Nc1ccc(C(=O)CSc2nnc(Cc3ccccc3)o2)cc1`: the inhibition was -1.29%.

Regarding `COC(=O)C[C@@H]1CC[C@H]2[C@@H](COc3ccc(NS(=O)(=O)CC(F)(F)F)cc3C(=O)N2C)O1`, the inhibition was 8.2%.
